According to PubChem BioAssay (EPA / NIEHS):
Where “and” joins values, the source holds several entries; their conditions need not be identical. Equal values may be shown once. Inconclusive results are not listed. Calls of active or inactive are those of the source. How the source made its calls, unless noted: active means hit-call score of the fitted dose curve at least 0.9, where 1 is the maximum; inactive means score below 0.9.

Experiments:
[1] = read-out: Secreted IgG (sIgG), gene 3500; assay: BSK_BT_sIgG: BioMAP Diversity Plus: BT Assay for Secreted IgG (sIgG) Biomarker Activity (AID 2284226); conditions: primary human B cells with PBMC
Method in brief: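 Read-out: ELISA for secreted IgG after 24 h of chemical exposure in a B cell plus PBMC co-culture. Values reflect upward-direction fitting against DMSO negative controls.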

[2] = BSK_BT_Bcell_Proliferation: Viability Assessment in the BioMAP Diversity Plus: BT Assay for B cell Proliferation (AID 2284227); conditions: primary human B cells with PBMC
Method in brief: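 Read-out is absorbance at 560 nm from sulforhodamine B staining of total protein, reflecting relative cell numbers in a human B cell and PBMC co-culture after 72 h of chemical exposure. Values were referenced to DMSO.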

[3] = read-out: Interleukin 6 (IL6), IL6 (gene 3569); assay: BSK_BT_xIL6: BioMAP Diversity Plus: BT Assay for Interleukin 6 (IL6) Biomarker Activity (AID 2284228); conditions: primary human B cells with PBMC
Method in brief: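 B cells and peripheral blood mononuclear cells (human primary co-culture) were dosed with chemical, and after 24 h IL-6 released into the medium was measured by Luminex xMAP. Responses were analysed as gain of signal over DMSO control.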

[4] = read-out: Interleukin 17A (IL17A), IL17A (gene 3605); assay: BSK_BT_xIL17A: BioMAP Diversity Plus: BT Assay for Interleukin 17A (IL17A) Biomarker Activity (AID 2284229); conditions: primary human B cells with PBMC
Method in brief: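 Secreted IL-17A was the measured endpoint, read by Luminex xMAP multiplex in supernatants of a human B cell/PBMC co-culture harvested 24 h after chemical dosing. Signal increase relative to DMSO defined activity.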

[5] = read-out: Tumor necrosis factor (Homo sapiens) (UniProt P01375); assay: BSK_BT_xTNFa: BioMAP Diversity Plus: BT Assay for Tumor necrosis factor alpha (TNF-alpha) Biomarker Activity (AID 2284230); conditions: primary human B cells with PBMC
Method in brief: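 Human primary co-culture of B cells and peripheral blood mononuclear cells; TNF-alpha in supernatant, 24 h post-dose, Luminex multiplex; DMSO = baseline.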

[6] = read-out: Vascular cell adhesion molecule 1 (VCAM1), VCAM1 (gene 7412); assay: BSK_MyoF_VCAM1: BioMAP Diversity Plus: MyoF Assay for Vascular cell adhesion molecule 1 (VCAM1) Biomarker Activity (AID 2284231); conditions: primary human lung fibroblasts
Method in brief: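 ELISA read-out of VCAM-1 on human lung fibroblasts 24 h after chemical treatment, with positive-direction curve fitting relative to DMSO controls. Parallel cultures were stained with sulforhodamine B for total protein to flag overt cytotoxicity.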

[7] = read-out: Collagen I, COL1A1 (gene 1277); assay: BSK_MyoF_CollagenI: BioMAP Diversity Plus: MyoF Assay for Collagen I Biomarker Activity (AID 2284238); conditions: primary human lung fibroblasts
Method in brief: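 Lung fibroblasts (human primary) dosed, 24 h; Collagen I by ELISA; positive-direction fit vs DMSO control. Parallel SRB total-protein staining (0.1% SRB, 10% TCA fixation, 560 nm) flags overt cytotoxicity.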

[8] = read-out: Collagen III, COL3A1 (gene 1281); assay: BSK_MyoF_CollagenIII: BioMAP Diversity Plus: MyoF Assay for Collagen III Biomarker Activity (AID 2284239); conditions: primary human lung fibroblasts
Method in brief: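 ELISA read-out of collagen III from human lung fibroblasts after 24 h of chemical treatment. The DMSO control served as negative control and baseline, with values fitted in the positive direction.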

[9] = read-out: Interleukin 17F (IL17F), IL17F (gene 112744); assay: BSK_BT_xIL17F: BioMAP Diversity Plus: BT Assay for Interleukin 17F (IL17F) Biomarker Activity (AID 2284243); conditions: primary human B cells with PBMC
Method in brief: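 Compound was added to co-cultures of human B cells and PBMC. After 24 hours, IL-17F released into the medium was measured with LumineX xMAP technology. Responses were then fitted upward relative to DMSO.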

[10] = read-out: Actin alpha 1 (ACTA1), ACTA1 (gene 58); assay: BSK_MyoF_ACTA1: BioMAP Diversity Plus: MyoF Assay for Actin alpha 1 (ACTA1) Biomarker Activity (AID 2284244); conditions: primary human lung fibroblasts
Method in brief: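 Lung fibroblasts, human primary, 24 h compound exposure → a-SMA ELISA. Positive-direction fit vs DMSO control.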

[11] = read-out: Interleukin 2 (IL2), IL2 (gene 3558); assay: BSK_BT_xIL2: BioMAP Diversity Plus: BT Assay for Interleukin 2 (IL2) Biomarker Activity (AID 2284245); conditions: primary human B cells with PBMC
Method in brief: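 B cell + PBMC co-culture (human primary), compound added, 24 h incubation; secreted IL-2 measured multiplexed on Luminex xMAP; gain-of-signal fit vs DMSO.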

[12] = TAMU_PeakParms_SingleDonor1434_QT: Texas A&M University (TAMU) 1.5-hr Human Induced Pluripotent Stem Cell (iPSC)-derived Cardiomyocytes Calcium (Ca+2) Flux Assay for Cardiotoxicity: QT (decay-rise ratio) (AID 2284235; active means hit-call score of the fitted dose curve at least 0.9, where 1 is the maximum)
Method in brief: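 iPSC-derived cardiomyocytes (single donor 1434) dosed at 0.2, 1, 10, 100 uM final in 0.5% DMSO, 90 min at 37C. Ca2+ flux fluorescence decay/rise ratio; EC05 (5% increase versus DMSO) as POD, excluding beat-arrest and severe-notch data.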

[13] = CCTE_Mundy_HCI_Cortical_NOG_NeuronCount: CCTE's Neurite Outgrowth Assay in rat cortical cells for Neuron Count, Mundy Lab (AID 2284236; active means hit-call score of the fitted dose curve at least 0.9, where 1 is the maximum;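 further: neurons counted by imaging betaIII-tubulin and Hoechst stained cortical cells; cells exposed to compound for about 48 hours before fixation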)
Method in brief: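 Read-out: neuron number by high-content imaging of betaIII-tubulin (Alexa Fluor-488) and Hoechst-labelled rat primary cortical cells.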

[14] = CCTE_Mundy_HCI_Cortical_NOG_BPCount: CCTE's Neurite Outgrowth Assay in rat cortical cells for Branch Point Count, Mundy Lab (AID 2284237)
Method in brief: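 Measured 50.33 h after dosing, this morphology endpoint uses rat primary cortical cultures labelled for betaIII-tubulin. Branch points are quantified by high-content imaging, with DMSO as negative control and baseline.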

[15] = CCTE_Mundy_HCI_hNP1_Casp3_7: CCTE's Caspase-Glo 3/7 Assay in human neuroprogenitor cells for Apoptosis, Mundy Lab (AID 2284240)
Method in brief: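 Neuroepithelial-lineage stem cells from WA09 embryonic cells were treated with chemicals after 40–44 h of culture. Twenty-four hours later, caspase-3/7 activation was detected luminescently after a 30 min room-temperature reagent step, with DMSO as baseline.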

[16] = CCTE_Mundy_HCI_hNP1_CellTiter: CCTE's Cell Titer-Glo 2 Assay in human neuroprogenitor cells for Viability, Mundy Lab (AID 2284241; active means hit-call score of the fitted dose curve at least 0.9, where 1 is the maximum)
Method in brief: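 Measures ATP content in human neural progenitors derived from WA09 embryonic cells. Read-out at 26.5 hours after dosing, with DMSO serving as the negative control and baseline.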

Measured: AC50

Sequence of Tumor necrosis factor (Homo sapiens) (P01375 whole entry, looked up): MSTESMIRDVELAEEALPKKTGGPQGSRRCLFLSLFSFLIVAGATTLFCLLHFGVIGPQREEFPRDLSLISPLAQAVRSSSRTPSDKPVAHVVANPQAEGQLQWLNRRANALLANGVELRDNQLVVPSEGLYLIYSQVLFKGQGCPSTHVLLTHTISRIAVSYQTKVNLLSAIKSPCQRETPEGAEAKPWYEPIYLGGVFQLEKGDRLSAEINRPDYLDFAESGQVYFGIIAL

CCOC(=O)C=Cc1ccccc1
not listed: [12] | [13] | [14] | [15] | [16]
inactive: all other assays above

c1ccc(Sc2ccccc2)cc1
inactive: [1] | [2] | [3] | [4] | [5] | [9] | [11]
active: [6] 34.1 µM | [7] 30.3 µM | [8] 34.2 µM | [10] 30.8 µM

CCCCCCCCCC(=O)OCC
active: [10] 26.9 µM
not listed: [12] | [13] | [14] | [15] | [16]
inactive: all other assays above

CCCCCCCC1CCCC1=O (configuration not stated)
active: [1] 2.5 µM | [7] 32.6 µM | [8] 32.7 µM
not listed: [12] | [13] | [14] | [15] | [16]
inactive: all other assays above

CC(=O)CCC=C(C)CCC=C(C)C
active: [1] 20 µM | [2] 31.7 µM
inactive: [3] | [4] | [5] | [6] | [8] | [9] | [10] | [11]

OCCN1CCOCC1
active: [8] 0.016 µM
not listed: [12] | [13] | [14] | [15] | [16]
inactive: all other assays above

C=C1CC/C=C(\C)CC[C@@H]2[C@@H]1CC2(C)C
inactive: [1] | [2] | [3] | [4] | [5] | [9] | [11]
active: [6] 23.9 µM | [7] 25.7 µM | [8] 30.1 µM | [10] 14.9 µM

O=C(O)C(F)(F)C(F)(F)C(F)(F)C(F)(F)C(F)(F)C(F)(F)C(F)(F)C(F)F
active: [2] 21 µM and 22.2 µM
not listed: [12] | [13] | [14] | [15] | [16]
inactive: all other assays above

N#CCCNCCC#N
inactive: [12] | [13] | [14] | [15] | [16]
